HEK293 tox – qHTS of GLP-1 Receptor Inverse Agonists: Cytotox Screen; HEK293 cAMP-luciferase reporter cells, luminescence, 24 h; AID 624418, 2012; Potency, µM (series often up to 38.3 µM), without a hit: at the top dose activity change, negative = inhibition, hits mostly inhibitors; actives 0.13% (n = 410,000);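 further: loss of luciferase light is scored as toxicity; on the % scale 0 is the no-effect control and ±100 the full control effect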
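Quantitative HTS format, 1536 wells, 200 cells/uL seeded. Compounds: 23 nL, 24 h, 37 °C. Detection: luciferase reagent, luminescence at 12 min RT; decreased signal taken as cytotoxic.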
GLP-1R agonist – qHTS of GLP-1 Receptor Agonists; Potency, µM (top dose mostly 45.6 µM), without a hit: top-dose activation, actives largely listed as activators; Glucagon-like peptide 1 receptor (Homo sapiens), P43220; HEK293 GLP-1R CRE-luciferase, luminescence, 4-6 h; cells express a hypersensitive GLP-1R form; actives 0.007% (n = 380,000); further: % of control where 0% means no effect
Target sequence (P43220 whole entry, looked up): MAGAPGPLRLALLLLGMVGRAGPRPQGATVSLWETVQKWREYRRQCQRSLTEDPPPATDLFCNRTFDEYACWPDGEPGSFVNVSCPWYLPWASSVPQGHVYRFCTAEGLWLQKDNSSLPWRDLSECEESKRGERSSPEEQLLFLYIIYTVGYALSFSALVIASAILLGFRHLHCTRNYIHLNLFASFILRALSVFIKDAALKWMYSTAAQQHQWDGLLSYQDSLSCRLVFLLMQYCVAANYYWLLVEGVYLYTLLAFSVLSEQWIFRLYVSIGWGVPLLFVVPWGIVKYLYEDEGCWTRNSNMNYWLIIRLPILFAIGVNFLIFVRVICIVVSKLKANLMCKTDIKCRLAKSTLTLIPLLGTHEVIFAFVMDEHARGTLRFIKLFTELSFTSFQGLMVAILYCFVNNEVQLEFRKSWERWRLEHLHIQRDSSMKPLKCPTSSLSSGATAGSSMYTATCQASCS
GLP-1R inv ag – qHTS of GLP-1 Receptor Inverse Agonists (Inhibition Mode); Potency, µM (series often up to 38.3 µM), for inactives: at the top dose activity change, negative = inhibition, actives largely listed as inhibitors; Glucagon-like peptide 1 receptor (Homo sapiens), P43220; actives 1.6% (n = 410,000); HEK293 GLP-1R CRE-luciferase, luminescence, 24 h; GLP-1R form is constitutively active; further: on the % scale 0 is the no-effect control and ±100 the full control effect; nearly all actives have a fitted effect of over 55% in size
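Constitutively active GLP-1R drives a cAMP-responsive luciferase in stably transfected HEK293 cells; test compounds are added after overnight (12 h) attachment and left 24 hr, and signal loss in luminescence marks inhibition.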
Pin1 inhibitor – qHTS Assay to Find Inhibitors of Pin1 | actives 0.009% (n = 390,000) | AID 504891, 2011 | Peptidyl-prolyl cis-trans isomerase NIMA-interacting 1 (Homo sapiens), Q13526 | Pin1 FP peptide displacement, HiFluor488, 10 min | Potency, µM (doses to about 115 µM), for inactives: at the top dose activity, negative = inhibition, usual class: inhibitors; active means well fitted inhibition curve with a large enough effect in the polarisation, with a control signal flat, not every such curve was filed as active; inconclusive means small, poorly fitted or top-dose-only effect, or effect the other way, or a change in a side signal; inactive means no such curve, though single readings can be large or run the other way; the % refers to the polarisation; further: on the % scale 0 is the no-effect control and ±100 the full control effect
Target sequence (Q13526 whole entry, looked up): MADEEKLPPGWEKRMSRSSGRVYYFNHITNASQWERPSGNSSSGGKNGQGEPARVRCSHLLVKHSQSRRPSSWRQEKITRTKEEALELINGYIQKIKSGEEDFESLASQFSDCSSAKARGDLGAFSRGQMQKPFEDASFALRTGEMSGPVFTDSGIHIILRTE
PGK inhibitor – qHTS Assay to Find Inhibitors of Phosphoglycerate Kinase | Phosphoglycerate kinase, glycosomal (Trypanosoma brucei brucei), P07378 | PGK/GAPDH coupled, Kinase-Glo luminescence, 60 min | Potency, µM (titrated, usually from 57.5 µM), without a hit: at the top dose activity change, negative = inhibition, actives largely listed as inhibitors | actives 0.043% (n = 380,000); further: on the % scale 0 is the no-effect control and ±100 the full control effect; nearly all actives have a fitted effect of over 60% in size
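Luminescent ATP detection (Kinase-Glo Plus) follows a 60-minute room-temperature incubation, with wells lacking PGK as controls. Buffer: 100 mM TEA (pH 7.6), 5 mM MgCl2, 0.01% Tween-20. Coupling enzyme GAPDH (100 nM final) supplies unstable 1,3-BPG in-well.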
Tb PFK inh – qHTS Assay to Find Inhibitors of T. brucei phosphofructokinase; ATP-dependent 6-phosphofructokinase (Trypanosoma brucei brucei), O15648; T. brucei PFK, ADP-Glo luminescence; Potency, µM (doses to about 57.5 µM), inactives show at the top dose activity, negative = inhibition, most hits filed as inhibitors; actives 0.17% (n = 330,000); AID 485367, 2010;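 further: 0% = uninhibited 1x PFK enzyme wells and -100% = no-enzyme wells; nearly all actives have a fitted effect of over 60% in size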
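In TEA buffer at pH 8.0 with 5 mM MgCl2, enzyme (1.25 nM) converted F6P (0.5 mM) and ATP (0.1 mM) for 45 min at room temperature. ADP product was read by luciferase luminescence.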
* marks the source's active call; other numbers are inactive results. In the library only some 1.8% were active in any assay of this set; here they are far more common. Unless noted, the call rests on the fitted dose curve; in most records, active means well fitted curve in the direction sought with a large enough effect; inconclusive means small, poorly fitted or top-dose-only effect, or another doubt; inactive means no such curve, though single readings can be large; an effect the other way counts as inactive or inconclusive. Potency means the concentration at half of the fitted maximal effect.

How did N=c1c2c(ncn1Cc1ccco1)Oc1c(ccc3ccccc13)C2c1ccccc1 (stereo not given) do in these assays?
HEK293 tox: inconclusive; GLP-1R agonist: 17.6%; GLP-1R inv ag: 3.98µM*; Pin1 inhibitor: 29.1%; PGK inhibitor: -10.3%; Tb PFK inh: 7.1%

Results for Cc1cc(SCC(=O)c2ccc(O)c(O)c2)n2nc(C)c(-c3ccccc3)c2n1 ?
HEK293 tox: inconclusive; GLP-1R agonist: 15.7%; GLP-1R inv ag: 11.2µM*; Pin1 inhibitor: 0.0%; PGK inhibitor: -4.8%; Tb PFK inh: 2.0%

What do the screens show for `Cc1ccc(C)n1-c1nn(S(=O)(=O)c2ccccc2)c2cccc(F)c12`?
HEK293 tox: 22.6%; GLP-1R agonist: 12.2%; GLP-1R inv ag: inconclusive; Pin1 inhibitor: 14.3%; PGK inhibitor: -0.5%; Tb PFK inh: 2.0%

What do the screens show for `COc1ccc2c(c1)cc1c(=O)n(CC(=O)NC3CCCCC3)nc(C)n12`?
HEK293 tox: 1.4%; GLP-1R inv ag: 17.2%; Pin1 inhibitor: -3.1%; PGK inhibitor: 1.1%

What do the screens show for `CC(=O)Oc1c2occc2cc2ccc(=O)oc12`?
HEK293 tox: 4.8%; GLP-1R agonist: -5.5%; GLP-1R inv ag: 13.9%; Pin1 inhibitor: inconclusive; PGK inhibitor: -0.2%; Tb PFK inh: inconclusive

What do the screens show for `CN(C)CCCNC(=O)c1ccc(Cl)c(S(=O)(=O)N2CCCCCC2)c1`?
HEK293 tox: 2.7%; GLP-1R agonist: 0.3%; GLP-1R inv ag: 10µM*; Pin1 inhibitor: 1.6%; PGK inhibitor: -6.6%; Tb PFK inh: 0.3%

What do the screens show for `Cc1ccc(C(CNS(=O)(=O)c2ccc(F)cc2)N2CCN(C)CC2)cc1` (stereo not given)?
HEK293 tox: 1.6%; GLP-1R agonist: 1.4%; GLP-1R inv ag: inconclusive; Pin1 inhibitor: -7.4%; PGK inhibitor: -2.1%; Tb PFK inh: -11.7%

What do the screens show for `CC1=C(C(=O)Nc2cccc(F)c2)C(c2ccsc2)C2=C(CC(C)(C)CC2=O)N1` (stereo not given)?
HEK293 tox: -22.5%; GLP-1R agonist: 14.1%; GLP-1R inv ag: 3.98µM*; Pin1 inhibitor: 0.7%; PGK inhibitor: -11.1%; Tb PFK inh: -1.7%

What do the screens show for `O=C1[C@H]2[C@@H](c3ccc(C(F)(F)F)cc3)N[C@]3(CCCN(Cc4ccccc4)C3=O)[C@H]2C(=O)N1Cc1ccccc1`?
HEK293 tox: -0.4%; GLP-1R agonist: -5.6%; GLP-1R inv ag: 11.2µM*; PGK inhibitor: 8.3%

How did CCN=C1S/C(=C\c2cn(CC)c3ccccc23)C(=O)N1CC do in these assays?
HEK293 tox: -9.3%; GLP-1R agonist: 14.1µM*; GLP-1R inv ag: inconclusive; Pin1 inhibitor: 19.4%; PGK inhibitor: -6.6%; Tb PFK inh: 0.5%

Results for Cc1ccc(Cl)cc1NC(=O)CN1C(=O)C(C)(C)c2cc(S(=O)(=O)N3CCCCC3)ccc21 ?
HEK293 tox: 5.9%; GLP-1R inv ag: inconclusive; Pin1 inhibitor: 9.6%; PGK inhibitor: inactive

What do the screens show for `Cc1cccc(C(=O)Oc2ccc(/C=N/NC(=O)c3cc(O)cc(O)c3)cc2)c1`?
HEK293 tox: -11.8%; GLP-1R agonist: -34.2%; GLP-1R inv ag: 10µM*; Pin1 inhibitor: inconclusive; PGK inhibitor: inconclusive; Tb PFK inh: -15.8%

How did CCOC(=O)N1CCC(NC(=O)c2ccc3c(c2)N=C(C)c2c(C)ccc(C)c2S3)CC1 do in these assays?
HEK293 tox: inconclusive; GLP-1R agonist: 11.4%; GLP-1R inv ag: inconclusive; Pin1 inhibitor: -0.7%; PGK inhibitor: 3.3%; Tb PFK inh: -2.7%

Results for Cc1ccc(Cl)cc1N1CCN(c2nc3ccccc3c3nc(-c4cccnc4)nn23)CC1 ?
HEK293 tox: 2.1%; GLP-1R inv ag: inconclusive; Pin1 inhibitor: -4.5%; PGK inhibitor: 5.0%

What do the screens show for `CC(C)(C)OC(=O)N1CCC(c2c(C(=O)NCCN3CCC(Cc4ccccc4)CC3)cnn2-c2ccc(F)cc2)CC1`?
HEK293 tox: inconclusive; GLP-1R inv ag: inconclusive; Pin1 inhibitor: -1.8%; PGK inhibitor: 5.0%

How did O=C1CCCC2=C1C1(CCCC1)N=C(Nc1nc3cc(Cl)ccc3o1)N2 do in these assays?
Pin1 inhibitor: 4.6%

How did CCC(C)n1c(SCC(=O)Nc2cc(C)on2)nc2ccccc2c1=O (stereo not given) do in these assays?
HEK293 tox: -25.3%; GLP-1R agonist: 0.1%; GLP-1R inv ag: inconclusive; Pin1 inhibitor: 5.8%; PGK inhibitor: 6.1%; Tb PFK inh: -0.6%

How did O=C1[C@H]2[C@@H](c3ccc(C(F)(F)F)cc3)N[C@]3(CCCN(Cc4ccc(C(F)(F)F)cc4)C3=O)[C@H]2C(=O)N1Cc1ccccc1 do in these assays?
HEK293 tox: 3.4%; GLP-1R agonist: -3.6%; GLP-1R inv ag: 4.47µM*; PGK inhibitor: -8.3%

Results for O=C(Nc1ccccc1)N1CCc2c([nH]c3ccccc23)C1C(F)(F)F (stereo not given) ?
HEK293 tox: 8.3%; GLP-1R agonist: 1.8%; GLP-1R inv ag: 2.82µM*; Pin1 inhibitor: inconclusive; PGK inhibitor: 3.6%; Tb PFK inh: -0.8%

Results for C[N+]1(C)CCC(OC(=O)CC(O)(c2ccccc2)C2CCCC2)C1 (stereo not given) ?
GLP-1R agonist: -4.4%

What do the screens show for `CNC1=C(N(C(C)=O)c2ccc(Br)cc2)C(=O)c2ccccc2C1=O`?
HEK293 tox: inconclusive; GLP-1R agonist: -16.2%; GLP-1R inv ag: inconclusive; Pin1 inhibitor: -7.3%; PGK inhibitor: -1.3%; Tb PFK inh: -15.3%

What do the screens show for `CCN(c1ccccc1)S(=O)(=O)c1ccc(OC)c(NC(=O)Cc2ccccc2OC)c1`?
HEK293 tox: -12.3%; GLP-1R agonist: 3.8%; GLP-1R inv ag: 10µM*; Pin1 inhibitor: 17.3%; PGK inhibitor: 0.3%; Tb PFK inh: -2.2%

Results for C=CCc1cccc(/C=N/NC(=O)CCCNc2ccc(C)cc2)c1O ?
HEK293 tox: inconclusive; GLP-1R agonist: 3.1%; GLP-1R inv ag: 10µM*; Pin1 inhibitor: 55.0%; PGK inhibitor: -7.0%; Tb PFK inh: -0.3%

Results for O=C(Nc1cc2ccccc2oc1=O)c1ccccc1 ?
HEK293 tox: 0.5%; GLP-1R agonist: -3.3%; GLP-1R inv ag: 7.94µM*; Pin1 inhibitor: 4.0%; PGK inhibitor: -20.0%; Tb PFK inh: 0.7%

From PubChem
